KDM5B inh: Primary screen for KDM5B Histone Demethylases FDH-coupled qHTS. KDM5B demethylase, FDH-coupled NADH fluorescence (FDH is formaldehyde dehydrogenase). AID 1347165, 2019. 2.6% of 220,000 active. Lysine-specific demethylase 5B (Homo sapiens), Q9UGL1. Potency, µM (highest dose often 57.7 µM), usual class: inhibitors; active = well fitted inhibition curve with a large enough effect; also: 0% is about no effect; nearly all actives have a fitted effect of over 70% in size
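Here, H3K4me3 peptide (12.5 µM in substrate mix) is demethylated by KDM5BΔAP, 200 nM final, after 10 min compound exposure. Formaldehyde product is coupled through FDH (0.25 U/mL in mix) to NADH fluorescence; 30-min ΔRFU feeds dose-response curves.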
Numbers without * were called inactive; i = inactive. Only a selection was taken, and hits are over-represented in it overall. Potency is read from the fitted curve at half-maximal effect.

SMILES	KDM5B inh
COc1ccc(CCC(=O)N(C)C2CCc3nnc(C)n3CC2)cc1OC (stereo not given)	i
CN1Cc2cccn2CC1CNC(=O)c1ccoc1 (stereo not given)	28µM*
O=C1CCN(C(=O)Cc2cccc(F)c2)CCOCCN1	i
Cc1nc(SCc2ccccc2)[nH]c(=O)c1CCC(=O)N1CCOCC1	i
COc1ccc(-c2noc(-c3nnn(-c4ccc(C)cc4C)c3C)n2)cc1	i
O=C(c1cc(-c2ccc(F)cc2)n[nH]1)N1CCN(c2ncccn2)CC1	i
CCN1CCN(c2oc(COc3ccc(F)cc3)nc2C#N)CC1	i
CCN1CC(C(=O)N2CCC(OCc3ccccn3)CC2)CCC1=O (stereo not given)	i
Cc1cc(C)cc(N2CCC(NC(=O)c3ccc(Cl)s3)C2=O)c1 (stereo not given)	i
Cc1ccncc1-c1c(C)nn2c1N(C(=O)c1scnc1C)CCC2	i
O=c1oc2ccccc2c(NC2CCCC2)c1NS(=O)(=O)c1ccccc1	i
C=CCc1c(C)nc2nc(SCC(=O)Nc3ccc(OCC)cc3)nn2c1C	i
O=C(Cn1c(=O)[nH]c2ccccc2c1=O)N1CCN(c2ccccc2)CC1	i
COc1ccccc1CNC(=O)C1CC(=O)N(c2n[nH]c3ccccc23)C1 (stereo not given)	i
CCCC(C)N1CC2(CCN(C(=O)c3cnc(C)cn3)CC2)OC1=O (stereo not given)	i
COc1cccc(CNC(=O)c2ccc(N3CCCC3)c(NC(=O)Nc3ccccc3F)c2)c1	i
O=C(NCCc1cccc(F)c1)C1CC(=O)N(c2n[nH]c3cccc(F)c23)C1 (stereo not given)	22µM*
Cc1ccc(CCNC(=O)c2ccc(CN3C(=O)CSc4ncccc43)cc2)cc1	i
O=C(Nc1cccc(C(F)(F)F)c1)O[C@@H]1CO[C@H]2[C@@H]1OC[C@@H]2NC(=O)c1ccccc1	i
O=C(C1CC1)N1CCCC2(COc3ccccc3[S+](=O)([O-])N2)C1 (stereo not given)	i
CC(C)C(=O)N1CC(c2nnc(-c3ccncc3)o2)C2(CCOCC2)C1 (stereo not given)	i
COc1ccc(C(=O)N[C@@H]2CN(c3ncccn3)C[C@H]2CN(C)C)c(OC)c1	25µM*
O=C1NC2(CCCN(C(=O)Cc3ccccc3)C2)COc2ccccc21 (stereo not given)	i
O=C(CC1CCCN(c2cnn(CC3CC3)c(=O)c2)C1)Nc1cccc(F)c1 (stereo not given)	i
O=C1Nc2ccc(Br)cc2C(=O)N2CCN(C(=O)c3ccccc3)C[C@H]12	i
SMILES	KDM5B inh
Cc1c(C(=O)NCC(c2ccco2)N2CCOCC2)oc2ccccc12 (stereo not given)	i
O=C1CC(c2ccccc2)N(C(=O)C2CC2)CCCN(C(=O)c2ccc3cc[nH]c3c2)CCN1 (stereo not given)	28µM*
O=C(O)c1cccc(NC(=O)N2CCc3[nH]cnc3C2c2cccc(F)c2)c1 (stereo not given)	i
O=C1CCCC2=C1C(c1ccccc1)CC(=O)N2c1ccc(F)cc1 (stereo not given)	i
CCN(CC)C(=O)c1ccc(-c2nnc3ccc(NC(=O)C4CC4)cn23)cc1	22µM*
COc1ccccc1-c1cc(-c2cccnc2)c2cncn2c1	40µM*
COc1ccc(NC(=O)c2ccc3c(c2)OCCN(C2CCC2)C3)cn1	i
COc1ccc(C(=O)N2CC(=O)N(C3CCCCC3)CC(OCc3ccncc3)C2)c(OC)c1 (stereo not given)	i
COc1ccc(C)cc1NC(=O)c1nc2ccccc2nc1N1CCCCC1	i
Cn1ccc2c(C(=O)N[C@@H]3CCOC[C@H]3Oc3ccccn3)cccc21	i
CN1CCN([C@H]2CCN(S(=O)(=O)c3cn(C)cn3)C[C@H]2CCC(=O)O)CC1	i
Cc1cc(NC(=O)CSc2nnc(C)o2)no1	i
CSc1ccc(C(=O)N2CCC(n3nccc3NC(=O)C3CC3)CC2)cc1	i
Cc1ccc(CNC(=O)C(=O)Nc2c3c(nn2-c2ccc(F)cc2)CSC3)cc1	i
COc1ccc(CN2CC[C@H](c3nc4ccc(C)cc4[nH]3)C2)cc1	i
O=C(NCCc1ccccn1)c1cc(F)cc(F)c1	i
CC(=O)Nc1cccc(-c2cc3c(cn2)CN(Cc2ccccc2)CCN3)c1	i
O=C1Nc2ccc(-c3ccc4c(c3)OCO4)cc2C(=O)N2CCN(C(=O)c3cccnc3)C[C@H]12	i
Cn1cc(-c2cnc3[nH]cc(CC(=O)N4CCCC4)c3c2)cn1	i
CC1(C(=O)NCc2cccnc2)CCc2cnc(NCc3ccccc3)nc21 (stereo not given)	32µM*
COCCn1cnnc1CCNC(=O)c1oc2cc(OC)ccc2c1C	28µM*
CNC(=O)CCNc1c(-c2cccc(F)c2)nc2cnccn12	28µM*
CN(C)C(=O)c1c[nH]c2cccnc12	126µM*
CC1CCCCN1C(=O)CSc1nc2ccccc2c(=O)[nH]1 (stereo not given)	i
Cc1nnsc1C(=O)N1CCN(c2ccc(F)cc2)CC1	i
O=C(NC1CCN(c2cc(-c3cccs3)[nH]n2)CC1)c1ccccc1F	i
O=C(O)c1cc(-c2cccc(CO)c2)cc(S(=O)(=O)N2CCOCC2)c1	i
CC(=O)N1CCN(c2cc(Cl)ncn2)C(=O)C1	i

Screening results as filed in PubChem BioAssay.
